# Out of some 330,000 compounds screened, about 1,900 (0.58%) were called active. Another 4% or so got no clear call; they are omitted. Cut-off read from the data, not from the text of the source: inconclusive = inhibition above about 70% without an active follow-up result; inactive = below that. The list is a sample of the results. Potency and affinity values are given separately.
# Assay: M. tuberculosis growth inhibition, HTS (AID 449762);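 note: bacterial growth assessed after seven days of incubation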
# Settings: M. tuberculosis H37Rv growth inhibition, 7H9 media; at 25 µM; hits give high values
row,Compound,inhibition
1,COc1cc2c(cc1O)CCN(C(=O)CSc1nncn1C)[C@@H]2C,-6.62% (inactive)
2,O=C(NCc1cccc(Br)c1)C1CC(c2ccccc2C(F)(F)F)=NO1 (stereo not given),1.36% (inactive)
3,COC(=O)CCCCC1SCC(NC(=O)c2ccccc2)C1Cl (stereo not given),-3.83% (inactive)
4,COC(=O)CCCCC1SCC(NC(=O)c2ccccc2)C1OC(C)=O (stereo not given),4.8% (inactive)
5,COC(=O)c1cc(C#N)c(N2CCN(C)CC2)nc1C,-0.25% (inactive)
6,O=C(COc1ccccc1)NCC(=O)N1CCCCCC1,-3.96% (inactive)
7,CCn1cc(Cl)c(C(=O)N2N=C(c3ccc4ccccc4c3)CC2c2ccccc2O)n1 (stereo not given),0.64% (inactive)
8,CCn1cc([N+](=O)[O-])c(C(=O)N2N=C(c3ccc(O)c(OC)c3)CC2c2ccccc2O)n1 (stereo not given),-14.8% (inactive)
9,CC1CCN(C(=O)c2ncn(Cc3ccccc3)c2C(=O)N2CCC(C)CC2)CC1,5.23% (inactive)
10,COc1ccccc1OCCNC(=O)c1ccc(S(=O)(=O)N(C)C)cc1,-2.93% (inactive)
11,COc1ccccc1NC(=O)c1ccc(S(=O)(=O)N(C)C)cc1,-13.6% (inactive)
12,CC(C)CC(=O)NC(=S)Nc1ccccc1F,-4.61% (inactive)
13,O=C(Nc1ccnc(-c2ccncc2)n1)c1ccc(Cl)cc1,11.3% (inactive)
14,CN(CCOc1ccc(Cl)cc1)C(=O)CN1C(=O)NC2(CCCCC2)C1=O,-0.72% (inactive)
15,COc1ccc(OC)c(NC(=O)C2CCN(Cc3cnn(-c4ccccc4)c3-n3cccc3)CC2)c1,61.3% (inactive)
16,COc1ccc(NC(=O)C2CCN(Cc3cnn(-c4ccccc4)c3-n3cccc3)CC2)cc1OC,-3.38% (inactive)
17,c1ccc(Nc2nc(N3CCCC3)nc(N3CCCC3)n2)cc1,17.2% (inactive)
18,c1ccc(Nc2nc(N3CCCCC3)nc(N3CCCCC3)n2)cc1,4.61% (inactive)
19,O=C(CSc1nc2ccccc2o1)N1CCOCC1,-2.89% (inactive)
20,Cc1c(NC(=O)C(c2ccccc2)c2ccccc2)cccc1C(=O)O,0.47% (inactive)
21,O=C(NC1CCCC1)C(c1ccc(F)cc1)N(Cc1ccc(F)cc1)C(=O)CCl (stereo not given),0.54% (inactive)
22,CCOC(=O)c1c(CC(C)C)csc1NC(C)=O,-1.62% (inactive)
23,CCOC(=O)c1c(CC(C)C)csc1NC(=O)C(C)C,1.18% (inactive)

row,Compound,inhibition
1,Cc1cccc(NC(=O)c2ccc(S(=O)(=O)N3CCCCC3C)cc2)n1 (stereo not given),8.6% (inactive)
2,O=c1[nH]c2ccccc2nc1/C=C(\O)C1CC1,-0.58% (inactive)
3,O=C(C1CCN(S(=O)(=O)c2cccc3cccnc23)CC1)N1CCN(C2CCCC2)CC1,-2.61% (inactive)
4,c1cc(CNC2C3CC4CC(C3)CC2C4)ccn1 (stereo not given),10.3% (inactive)
5,CC(NCc1ccc(N(C)C)cc1)C1CC2CCC1C2 (stereo not given),0.02% (inactive)
6,CNC(=O)c1ccc(NC(=O)Nc2ccccc2)cc1,-1.42% (inactive)
7,Cc1occc1-c1nnc(SCC(=O)Nc2ccccn2)o1,36.7% (inactive)
8,Cc1occc1-c1nnc(SCC(=O)NCCc2ccccc2)n1Cc1ccccc1,1.99% (inactive)
9,CC(C)(C)c1ccc(-c2nnc(SCC(=O)NC3CCS(=O)(=O)C3)n2N)cc1 (stereo not given),1.59% (inactive)
10,COc1cc(CC(=O)OCC(=O)Nc2ccc3c(c2)OCO3)cc(OC)c1OC,0.09% (inactive)
11,COc1ccc(C2=NOC(Cn3nc(C(=O)O)cc3-c3ccccc3)C2)cc1 (stereo not given),-10.9% (inactive)
12,O=C(Cn1ccc2ccccc2c1=O)NCCC(=O)N1CCN(c2ccccc2)CC1,2.9% (inactive)
13,O=C(CSc1nc(=O)n(CCCN2CCOCC2)c2c1CCCC2)Nc1ccc(F)cc1,-5.62% (inactive)
14,Cc1cccc(C)c1NC(=O)N1CCCCCCC1,-5.98% (inactive)
15,C#CCOCCOCCOCCNc1nc(N2CCN(C(=O)CCCCCCCCCCNC(=O)[C@H](CCCCN)n3cc(CCO)nn3)CC2)nc(N2CCN(C(=O)CCCCCCCCCCNC(=O)[C@H](CCCCN)n3cc(CCCC(=O)O)nn3)CC2)n1,24.8% (inactive)
16,C#CCOCCOCCOCCNc1nc(N2CCN(C(=O)CCCCCCCCCCNC(=O)[C@H](CCCCN)n3cc(CCCC(=O)O)nn3)CC2)nc(N2CCN(C(=O)CCCCCCCCCCNC(=O)[C@H](CCCCN)n3cc(CCCC(=O)O)nn3)CC2)n1,-1.93% (inactive)
17,CC(C)CNC(=O)COC(=O)C1c2ccccc2Oc2ccccc21,9.4% (inactive)
18,N#CCC(=O)Nc1ccc(C(=O)OCC(=O)c2ccc3c(c2)OCCO3)cc1,-4.26% (inactive)
19,CCC(C(=O)Nc1ccc(OC)c(Cl)c1)c1ccccc1 (stereo not given),-3.28% (inactive)
20,O=C(CSc1ccc(-c2cccnc2)nn1)Nc1ccc(Br)cc1,-0.4% (inactive)
21,Cc1nonc1OCCNCCNc1ccc([N+](=O)[O-])cc1Cl,10.9% (inactive)
22,COc1ccc(NC(=O)CN2CCN(CC(=O)Nc3ccc4c(c3)OCO4)CC2)cc1,-4.59% (inactive)
23,COc1ccccc1NC(=O)CN1CCN(CC(=O)Nc2ccc(OC)c(OC)c2)CC1,-1.32% (inactive)

row,Compound,inhibition
1,CCOC(=O)c1c(C=O)c2ccccc2n1Cc1ccccc1F,0.55% (inactive)
2,N#CC1=C(N)Oc2n[nH]c(-c3cccs3)c2C1c1ccccc1C(=O)O (stereo not given),-1.81% (inactive)
3,CCN(CC)C(=O)CC(c1ccc(OC)cc1)c1c(O)cc(OC)cc1OC (stereo not given),-3.84% (inactive)
4,CCN(C(=O)COC(=O)c1[nH]c(=O)[nH]c(=O)c1N)c1ccccc1,-1.59% (inactive)
5,C(=N\Nc1nc(Nc2ccccc2)nc(Nc2ccccc2)n1)/c1cccnc1,11.1% (inactive)
6,C(=N\Nc1nc(Nc2ccccc2)nc(Nc2ccccc2)n1)/c1ccncc1,0.63% (inactive)
7,CC(=O)c1c(O)cc(C)n(-c2ccc(F)cc2)c1=O,-1.89% (inactive)
8,Cc1ccccc1NC(=S)N1CCCC(c2nc3ccccc3[nH]2)C1 (stereo not given),0% (inactive)
9,Cc1[nH]n(S(=O)(=O)c2ccccc2)c(=O)c1N=Nc1cccc(Cl)c1,0.21% (inactive)
10,Cc1[nH][nH]c(=O)c1N=Nc1ccccc1Cl,-0.87% (inactive)
11,COc1cccc(CNC(=O)Cn2ccc([N+](=O)[O-])n2)c1,-0.85% (inactive)
12,CCC(=O)Nc1ccc2c(c1)nc(CCNC(=O)c1ccco1)n2C,2.89% (inactive)
13,CS(=O)(=O)c1ccc2nc(NC(=O)c3cccc(NS(=O)(=O)c4ccc(F)c(F)c4)c3)sc2c1,60.6% (inactive)
14,CS(=O)(=O)c1ccc2nc(NC(=O)c3ccc(NS(=O)(=O)c4ccc(F)c(F)c4)cc3)sc2c1,-0.5% (inactive)
15,CCN(CC)S(=O)(=O)c1ccc(N2CCOCC2)c(NS(=O)(=O)c2ccc(C(C)C)cc2)c1,-4.72% (inactive)
16,Cc1ccc([C@@H]2CC=C(C(=O)O)[C@H](c3ccc(F)cc3)N2S(=O)(=O)c2ccccc2C)cc1,0.59% (inactive)
17,O=C1CCCC(=O)N1c1ccc(F)cc1,-3.22% (inactive)
18,CCCCN1C(=O)c2ccc(C(=O)Nc3cccnc3)cc2C1=O,48.5% (inactive)
19,CC1=C(/C=C/C(C)=C/C=C/C(C)=C\C(=O)O)C(C)(C)CCC1,69.3% (inactive)
20,CC1=C(/C=C/C(C)=C/C=C/C(C)=C/C(=O)O)C(C)(C)CCC1,26.5% (inactive)
21,O=c1cc(C23CC4CC(CC(C4)C2)C3)[nH][nH]1,4.36% (inactive)
22,N#Cc1ccc(C23CC4CC(CC(C4)C2)C3)[nH]c1=O,12.1% (inactive)
23,Cc1cnc(CN(C)C(=O)CC2C(=O)NCCN2CCCc2ccccc2)[nH]1 (stereo not given),-8.51% (inactive)

row,Compound,inhibition
1,Cc1nn(C(C)C(=O)NCc2ccccc2F)c(=O)c2nn(-c3ccccc3)c(C)c12 (stereo not given),0.01% (inactive)
2,CCN1C(=O)[C@H]2[C@@H](c3ccc(-c4ccc(Cl)c(Cl)c4)cc3)N[C@@](Cc3ccccc3)(C(=O)OC)[C@H]2C1=O,4.89% (inactive)
3,COc1ccccc1N1CCN(CC(=O)Nc2nccs2)CC1,6.27% (inactive)
4,Cc1ccccc1N1CCN(CC(=O)Nc2nccs2)CC1,6.57% (inactive)
5,O=C(CC(=O)NC1CCCCC1)N/N=C/c1ccccc1F,7.41% (inactive)
6,CCOC(=O)CNC(=O)c1cnc(Nc2ccccc2OC)c2ccccc12,2.72% (inactive)
7,O=C(O)Cc1c(-c2ccccc2Cl)c2cc(Br)ccc2[nH]c1=O,0.9% (inactive)
8,N#Cc1ccc(-c2csc(NNC(=O)c3ccccc3)n2)cc1,1.66% (inactive)
9,O=C(NNc1nc(-c2ccc(F)cc2)cs1)c1ccccc1,1.95% (inactive)
10,Cc1cc(C)c(C#N)c(SCCS(=O)(=O)c2ccc(C(C)(C)C)cc2)n1,1.43% (inactive)
11,CCC(=O)CCC(=O)c1ccc2ccccc2c1,9.13% (inactive)
12,COc1cccc2c1C(=O)C=C(C)C2=O,-8.66% (inactive)
13,O=C1C=C(O)c2c(O)cccc2C1=O,-6.54% (inactive)
14,CC(=O)NC12CC3CC(C1)CC(C(=O)Nc1c(C)n(C)n(-c4ccccc4)c1=O)(C3)C2,-13% (inactive)
15,COc1ccc(NC(=O)CSc2nnnn2-c2ccc(F)cc2)cc1,-7.12% (inactive)
16,C[C@@]12C(=O)N(CCO)CC(=O)N1[C@H](/C=C/c1ccccc1)[C@@H]1C(=O)N(c3ccccc3)C(=O)[C@@H]12,-1.57% (inactive)
17,CC1(C)CN(c2cccc(C#N)c2)C1=O,-3.52% (inactive)
18,CC(=O)OCC1(C)CN(c2ccccc2)N(C(=O)c2ccc(F)cc2)C1=O (stereo not given),37.7% (inactive)
19,COc1cccc(CN(C(=O)c2ccccc2Br)C2CCS(=O)(=O)C2)c1 (stereo not given),-0.47% (inactive)
20,CC1(C)CC(=O)C2=C(C1)NC(Nc1nc3ccccc3o1)=NC21CCCCC1,-1.05% (inactive)
21,CC1(C)CC(=O)C2=C(C1)NC(Nc1nc3ccccc3o1)=NC21CCCC1,-11% (inactive)
